The text below walks through data of PubChem BioAssay (Tox21).

A number with no mark means an inactive call. Results filed as inconclusive are left out. The source made the active and inactive calls. Unless noted, calls come from the whole dose curve; as a rule, active = well fitted curve in the direction sought with a large enough effect in the repeat runs; inconclusive = weak or mixed curves; inactive = no such curve, though single readings can be large; an effect the other way counts as inactive or inconclusive.

A short description of assay [1]: qHTS assay for small molecules that induce genotoxicity in human embryonic kidney cells expressing luciferase-tagged ATAD5 (AID 651632). Note: nearly all actives have a fitted effect of over 15% in size. The method, boiled down:
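HEK293T cells carrying a luciferase reporter tagged to ATAD5 were exposed to compound or DMSO vehicle for 16 hr at 37C, 5% CO2. Amplite was added, and after 30 min at room temperature luciferase activity was read as a marker of ATAD5 induction.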

Assay [2] is described as follows: qHTS assay for small molecule agonists of the p53 signaling pathway - cell viability (AID 651633; calls by dose curve; note: series mostly up to about 83 µM; nearly all actives have a fitted effect of over 30% in size). The method, boiled down: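 p53RE-bla cells were treated with compound for 16 hours at 37 C. Cytotoxicity was then measured as CellTiter-Glo luminescence after 30 min at room temperature.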
Assay [3] in a line: qHTS assay for small molecules that induce genotoxicity in human embryonic kidney cells expressing luciferase-tagged ATAD5 - cell viability (AID 651634; calls by dose curve; note: nearly all actives have a fitted effect of over 25% in size). The method, boiled down: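 HEK293T cells expressing luciferase-tagged ATAD5 were exposed to compound or DMSO for 15.5 hr at 37C, 5% CO2. Viability was then read as live-cell protease activity by CellTiter-Fluor fluorescence after 30 min at 37C.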
Background: qHTS replaces the single test concentration by a dilution series.

A short description of assay [4]: qHTS assay for small molecule disruptors of the mitochondrial membrane potential - cell viability (AID 720634; calls by dose curve;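 note: human HepG2 liver cancer cells; series mostly up to about 83 µM; nearly all actives have a fitted effect of over 20% in size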). In a few lines:
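HepG2 cells seeded overnight at 37 C, then exposed to compound or DMSO for 1 hr at 37 C, 5% CO2. m-MPI dye added, then CellTiter-Glo for 30 min at room temperature; viability read as ATP luminescence.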

A short description of assay [5]: qHTS assay for small molecule disruptors of the mitochondrial membrane potential (AID 720635). Note: potency is the fitted concentration of half-maximal effect. In a few lines:
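HepG2 cells exposed to compound 1 hr at 37C, then Mito-MPS dye 30 min. Ratio read of aggregate (540/590 nm) versus monomer (490/535 nm) fluorescence.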

Assay [6] can be described thus: qHTS assay to test for compound auto fluorescence at 590 nm (red) in HepG2 cells (AID 720674). The method, boiled down:
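HepG2 cells, 2,000 per well in MEM with 10% FBS, attached overnight at 37 C, then got 23 nL compound or DMSO. After 1 hr at 37 C, 5% CO2, red fluorescence was read at 540/590 nm against Rose Bengal sodium as reference.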

The nature of assay [7]: qHTS assay to test for compound auto fluorescence at 535 nm (green) in HepG2 cells (AID 720675).
Assay [8] is described as follows: qHTS assay to test for compound auto fluorescence at 460 nm (blue) in HEK293 cells (AID 720678). In a few lines: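 Intrinsic compound fluorescence is recorded in live HEK293 cultures after overnight incubation at 37C, 5% CO2, using excitation 405 nm and emission 460 nm. Values are referenced to triamterene.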
Assay [9] is described as follows: qHTS assay to test for compound auto fluorescence at 590 nm (red) in HEK293 cells (AID 720679). In a few lines:
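Red autofluorescence, HEK293 cells: 2,000 cells/well; attach 4-5 hr 37C; add 23 nL cpd or DMSO; incubate o/n 37C 5% CO2; read Ex540/Em590; Rose Bengal sodium reference.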

Assay [10] is described as follows: qHTS assay to test for compound auto fluorescence at 535 nm (green) in HEK293 cells (AID 720680).
Assay [11] in a line: qHTS assay to test for compound auto fluorescence at 460 nm (blue) in HEK293 cell free culture (AID 720681). The method, boiled down:
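Compounds were added to cell-free DMEM with 10% FBS and fluorescence read directly. The blue channel used 405 nm excitation and 460 nm emission, with triamterene as the reference fluorophore.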

A short description of assay [12]: qHTS assay to test for compound auto fluorescence at 535 nm (green) in HEK293 cell free culture (AID 720682). The method, boiled down: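 Read-out: 485/535 nm fluorescence intensity, calibrated against fluorescein. Medium only (DMEM + 10% FBS, no cells); test compound or DMSO vehicle added by pintool before plate reading.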
A short description of assay [13]: qHTS assay to test for compound auto fluorescence at 590 nm (red) in HEK293 cell free culture (AID 720683). The method, boiled down: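 Cell-free wells of DMEM with 10% FBS received compound, and intrinsic fluorescence was read at excitation/emission 540/590 nm. Values expressed as equivalence to Rose Bengal sodium.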
A short description of assay [14]: qHTS assay to test for compound auto fluorescence at 590 nm (red) in HepG2 cell free culture (AID 720684). The method, boiled down: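 Compound was pinned into wells holding MEM with 10% FBS and no cells, and red fluorescence was read at Ex/Em 540/590 nm. Signal is expressed as auto fluorescence equivalency relative to Rose Bengal sodium.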
The nature of assay [15]: qHTS assay to test for compound auto fluorescence at 460 nm (blue) in HepG2 cell free culture (AID 720685). The method, boiled down: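 Compound (23 nL) or DMSO pinned into cell-free MEM with 10% FBS; blue fluorescence read at 405/460 nm excitation/emission, expressed as auto-fluorescence equivalency to triamterene.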
Assay [16] in a line: qHTS assay to test for compound auto fluorescence at 535 nm (green) in HepG2 cell free culture (AID 720686).
The nature of assay [17]: qHTS assay to test for compound auto fluorescence at 460 nm (blue) in HepG2 cells (AID 720687). The method, boiled down:
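HepG2 cells in MEM with 10% FBS, attached overnight at 37 C, were exposed to compound or DMSO for 1 hr at 37 C, 5% CO2. Blue fluorescence was read at 405/460 nm, with triamterene as reference fluorophore.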

Assay [18] can be described thus: qHTS assay for small molecule agonists of the p53 signaling pathway (AID 651631; calls by dose curve; note: nearly all actives have a fitted effect of over 15% in size; note: potency is the fitted concentration of half-maximal effect). The method, boiled down:
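HCT-116 cells carrying a stable p53 response element–beta-lactamase reporter were plated, rested 5 h at 37 °C, then exposed to compound in DMSO for 16 h at 37 °C; reporter activity was read as FRET substrate fluorescence after 2 h at room temperature.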

Assay [19] deals with Glucocorticoid receptor (Homo sapiens) (UniProt P04150). Description: qHTS assay to identify small molecule agonists of the glucocorticoid receptor (GR) signaling pathway (AID 720691; active = well fitted activation curve with a large enough effect in the signal ratio in the repeat runs, not every such curve was filed as active; the % refers to the signal ratio). The method, boiled down: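 GR-bla HeLa cells (beta-lactamase reporter under glucocorticoid response element) were plated 4 h at 37 C/5% CO2, given compounds in DMSO, and incubated 18 h at 37 C. LiveBLAzer B/G FRET substrate was added for 2 h at room temperature, then fluorescence intensity read.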
Sequence of Glucocorticoid receptor (Homo sapiens) (P04150 whole entry, looked up): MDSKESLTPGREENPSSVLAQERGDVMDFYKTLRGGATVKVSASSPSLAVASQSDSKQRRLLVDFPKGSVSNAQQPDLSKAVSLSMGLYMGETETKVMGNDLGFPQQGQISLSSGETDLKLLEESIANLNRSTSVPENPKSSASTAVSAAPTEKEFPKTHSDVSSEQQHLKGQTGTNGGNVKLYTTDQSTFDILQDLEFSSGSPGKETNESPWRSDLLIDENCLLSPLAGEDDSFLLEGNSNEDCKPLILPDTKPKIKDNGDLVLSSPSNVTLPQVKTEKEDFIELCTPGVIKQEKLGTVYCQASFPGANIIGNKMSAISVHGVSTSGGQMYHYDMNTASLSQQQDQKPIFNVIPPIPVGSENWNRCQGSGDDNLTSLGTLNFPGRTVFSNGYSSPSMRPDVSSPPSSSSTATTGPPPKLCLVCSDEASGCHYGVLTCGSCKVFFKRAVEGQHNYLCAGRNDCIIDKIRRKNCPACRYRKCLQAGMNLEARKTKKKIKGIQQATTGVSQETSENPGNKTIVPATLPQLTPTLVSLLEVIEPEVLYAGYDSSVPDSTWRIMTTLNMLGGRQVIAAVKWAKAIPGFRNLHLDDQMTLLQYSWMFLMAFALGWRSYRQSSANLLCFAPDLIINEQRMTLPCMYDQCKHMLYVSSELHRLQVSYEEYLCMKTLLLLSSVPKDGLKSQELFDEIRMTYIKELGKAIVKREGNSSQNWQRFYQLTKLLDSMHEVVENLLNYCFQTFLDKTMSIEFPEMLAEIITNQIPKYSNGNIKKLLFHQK

The target is the same in assay [20]. Description: qHTS assay to identify small molecule antagonists of the glucocorticoid receptor (GR) signaling pathway (AID 720692; active = well fitted inhibition curve with a large enough effect in the signal ratio in the repeat runs, not every such curve was filed as active; the % refers to the signal ratio). In a few lines: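 GR-bla HeLa cells (beta-lactamase reporter under glucocorticoid response element) were pre-plated 4 h at 37 C, treated with compounds plus 5 nM dexamethasone (final) for 18 h, then read by LiveBLAzer B/G FRET fluorescence after 2 h.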

Regarding `CCCCC(CC)COS(=O)(=O)O` (centres undefined), the Potency entry in assay [1], in assay [2], in [3], in assay [5], in assay [8] and in assay [11] was “inactive” each time. Further, the Potency result in assay [15] and in assay [17] was “inactive” in each case. The outcome in [4], in assay [6], in assay [7], in assay [9], in assay [10] and in assay [12] was inactive. The compound was called inactive in assay [13], in assay [14] and in assay [16].

In the case of `COc1ccc(-c2cc(=S)ss2)cc1`, the Potency entry in assay [18], in assay [2], in assay [3], in [8], in [11] and in assay [15] was “inactive” throughout. Moreover, the Potency result in assay [17] and in assay [19] was “inactive” in each case. Also, the outcome in [4], in assay [6], in assay [7], in assay [9], in [10] and in [12] was inactive. In addition, the call in assay [13], in assay [14] and in [16] was inactive. The Potency in assay [5] was 2.11 µM (active).

For `COC(OC)OC`, the Potency result in assay [18], in assay [1], in assay [5], in assay [8], in assay [11] and in [15] was “inactive” each time. Besides, the Potency entry in assay [17], in assay [19] and in [20] was “inactive” each time. Also, the call in assay [4], in assay [6], in assay [7], in assay [9], in assay [10] and in assay [12] was inactive. Besides, the compound was called inactive in assay [13] and in assay [16].

For the compound `COc1ccc(CCN(C)CCCN2CCc3cc(OC)c(OC)cc3CC2=O)cc1OC`, the Potency result in assay [1], in assay [2], in assay [3], in assay [5], in assay [8] and in assay [11] was “inactive” throughout. Also, the Potency entry in assay [15] and in [17] was “inactive” each time. For the same compound, the outcome in assay [4], in assay [6], in assay [7], in assay [9], in [10] and in [12] was inactive. Moreover, the compound was called inactive in [13], in assay [14] and in assay [16].

For `SCCc1cnccn1`, the Potency in [18] was 61.1 µM (active). Moreover, the Potency entry in [3], in assay [5], in [8], in [11], in assay [15] and in assay [17] was “inactive” each time. Besides, the Potency entry in assay [19] is “inactive”. Moreover, the compound was called inactive in [4], in assay [6], in assay [7], in assay [9], in [10] and in assay [12]. In addition, the result in assay [13], in assay [14] and in assay [16] was inactive.

Take `CCCOC(=O)c1c(Cl)c(Cl)c(Cl)c(Cl)c1C(=O)OCCC`: the Potency entry in assay [1], in assay [2], in assay [3], in assay [8], in assay [11] and in assay [15] was “inactive” throughout. Moreover, the Potency result in assay [17], in assay [19] and in [20] was “inactive” throughout. For the same compound, the outcome in assay [4], in assay [6], in [7], in assay [9], in [10] and in assay [12] was inactive. Moreover, the compound was called inactive in [13], in assay [14] and in assay [16]. Also, in assay [5], the Potency was 61.1 µM (active).

Consider `O=C(O)CCC(=O)OC[C@@H](NC(=O)C(Cl)Cl)[C@H](O)c1ccc([N+](=O)[O-])cc1`, for which the Potency entry in assay [18], in [2], in [3], in assay [5], in assay [8] and in assay [11] was “inactive” each time. Further, the Potency entry in assay [15], in [17], in assay [19] and in assay [20] was “inactive” in each case. Moreover, the call in assay [4], in assay [6], in assay [7], in assay [9], in assay [10] and in [12] was inactive. For the same compound, the call in assay [13], in [14] and in assay [16] was inactive.
